An excerpt weighted towards active compounds, which were near 0.84% of everything screened.
NCOA2 inhibitor = inhibits human steroid receptor coactivator 2 | Q15596 | HEK293 GAL4-SRC2 luciferase reporter, luminescence | inhibition, % at 9 µM | 370,000 compounds, 0.17% hits | AID 651957;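 active = inhibition above the mean inhibition of all tested compounds plus 3 SD, set per campaign, cut at about 52% in these data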;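 note: 0% = DMSO treated cells and 100% = cells given Gossypol at 36 µM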
Target sequence (Q15596 whole entry, looked up, the tested form may be a part): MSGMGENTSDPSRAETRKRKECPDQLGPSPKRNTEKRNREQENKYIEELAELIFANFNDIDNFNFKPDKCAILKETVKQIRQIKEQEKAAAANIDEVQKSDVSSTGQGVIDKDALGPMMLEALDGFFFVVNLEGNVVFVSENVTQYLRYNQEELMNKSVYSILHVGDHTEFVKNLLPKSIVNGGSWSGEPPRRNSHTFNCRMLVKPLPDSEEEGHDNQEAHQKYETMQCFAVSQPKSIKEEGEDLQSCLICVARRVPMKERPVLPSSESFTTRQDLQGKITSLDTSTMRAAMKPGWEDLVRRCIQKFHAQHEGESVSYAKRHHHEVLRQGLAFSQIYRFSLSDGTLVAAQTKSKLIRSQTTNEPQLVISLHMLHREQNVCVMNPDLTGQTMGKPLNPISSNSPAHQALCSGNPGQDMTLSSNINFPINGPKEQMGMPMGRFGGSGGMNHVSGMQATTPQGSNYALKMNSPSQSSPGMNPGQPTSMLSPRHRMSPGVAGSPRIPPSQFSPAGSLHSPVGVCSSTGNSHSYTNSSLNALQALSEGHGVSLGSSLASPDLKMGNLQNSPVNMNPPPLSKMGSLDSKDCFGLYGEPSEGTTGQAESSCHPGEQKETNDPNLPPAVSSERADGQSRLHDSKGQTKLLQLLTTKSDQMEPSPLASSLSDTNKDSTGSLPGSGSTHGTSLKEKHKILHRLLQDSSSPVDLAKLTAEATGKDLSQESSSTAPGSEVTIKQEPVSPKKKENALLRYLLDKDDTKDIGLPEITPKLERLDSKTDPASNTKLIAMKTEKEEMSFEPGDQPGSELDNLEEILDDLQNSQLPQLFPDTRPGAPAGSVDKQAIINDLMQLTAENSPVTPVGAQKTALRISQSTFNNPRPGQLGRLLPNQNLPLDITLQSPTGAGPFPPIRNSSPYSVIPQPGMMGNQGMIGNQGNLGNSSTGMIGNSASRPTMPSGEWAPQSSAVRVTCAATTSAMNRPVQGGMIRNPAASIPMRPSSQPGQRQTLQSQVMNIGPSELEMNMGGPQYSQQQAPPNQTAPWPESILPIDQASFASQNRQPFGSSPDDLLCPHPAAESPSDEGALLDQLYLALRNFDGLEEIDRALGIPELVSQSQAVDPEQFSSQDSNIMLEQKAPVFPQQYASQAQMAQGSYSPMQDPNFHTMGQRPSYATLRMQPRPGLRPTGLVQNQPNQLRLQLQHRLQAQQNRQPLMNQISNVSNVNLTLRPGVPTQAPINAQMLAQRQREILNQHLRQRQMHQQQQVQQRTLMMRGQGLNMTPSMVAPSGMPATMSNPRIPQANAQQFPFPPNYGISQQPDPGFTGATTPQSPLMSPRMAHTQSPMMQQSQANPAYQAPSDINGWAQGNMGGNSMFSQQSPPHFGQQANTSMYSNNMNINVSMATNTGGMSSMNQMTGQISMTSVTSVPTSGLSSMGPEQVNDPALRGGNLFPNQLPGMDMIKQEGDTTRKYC
NCOA1 inh = inhibitors of human steroid receptor coactivator 1 (SRC1) | Q15788 | HEK293 GAL4-SRC1 luciferase reporter, luminescence | inhibition, % at 3.6 µM | 360,000 compounds, 0.12% hits | AID 588354;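 active = inhibition above the campaign mean plus 3 SD, with each screening campaign given its own cutoff, cut at about 60% in these data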;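 note: 0% = DMSO treated cells and 100% = gossypol at 36 µM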
NCOA3 inh = inhibits human SRC3 coactivator; AID 588352; Q9Y6Q9; HEK293 GAL4-SRC3 luciferase reporter, luminescence; inhibition, % at 3.6 µM; 360,000 compounds, 0.17% hits;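 active = inhibition above a per-campaign cutoff, the mean of all compounds plus 3 SD, cut at about 60% in these data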;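 note: 0% = DMSO-treated cells and 100% = gossypol-treated cells at 36 µM; higher means less SRC3-driven luciferase light from the GAL4 reporter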
NR2F2 inh = blocks human COUP-TFII nuclear receptor. P24468. HEK293T NGFI-A luciferase reporter, luminescence. inhibition, % at 8.6 µM. 370,000 compounds, 0.7% hits;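 active = inhibition above a per-plate cutoff, mean inhibition of test wells between control levels plus 3 SD, cut at about 38% in these data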;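 note: cells cotransfected with COUP-TFII expression vector driving the NGFI-A reporter; 0% = median of COUP-TF2 test wells and 100% = reporter-only cells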
LRH-1 inv ag = suppresses constitutive activity of human LRH-1; HEK293T StAR-luciferase reporter, LRH-1 transfected, 24 h; inhibition, % at 3.6 µM; 360,000 compounds, 0.13% hits; AID 602396;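 active = inhibition above the mean inhibition of all tested compounds plus 3 SD, cut at about 73% in these data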;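 note: 0% = DMSO wells and 100% = reporter-only cells lacking LRH-1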
Gal4-VP16 ctr = counter-screen for COUP-TFII antagonists: inhibitors of VP16. shares compounds with NR2F2 inh. HEK293 Gal4-VP16 luciferase reporter, luminescence. inhibition, % at 8.5 µM. 2,500 compounds, 25% hits; in the data active = inhibition above about 13%
NR2F2 inh conf = COUP-TFII (NR2F2) inhibition, confirmation assay; shares compounds with NR2F2 inh; HEK293 NGFI-A luciferase reporter, luminescence; inhibition, % at 8.5 µM; 2,500 compounds, 45% hits; AID 687008;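 active = mean inhibition over three repeats above a set limit taken from the earlier primary screen, cut at about 38% in these data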;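 note: 100% = cells given the luciferase reporter alone without the COUP-TF2 vector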
An asterisk follows results filed as active; . = no result given; ! = not active in a repeat.

SMILES | NCOA2 inhibitor | NCOA1 inh | NCOA3 inh | NR2F2 inh | LRH-1 inv ag | Gal4-VP16 ctr | NR2F2 inh conf
CCOC(=O)c1cnc2c3c(noc13)CCC2 | -23 | . | . | 10 | . | . | .
COC(=O)c1ccc(CSc2nnc(-c3c[nH]c4ccccc34)n2-c2ccccc2)cc1 | -2 | -4 | -8 | 20 | 13 | . | .
O=C(Nc1cccc(S(=O)(=O)N2CCCCCC2)c1)C1CCN(C(=O)c2ccc(Cl)cc2)CC1 | 1 | 0 | 8 | 42* | -3 | -3 | 9
CCOc1ccc(-n2c(-c3ccc(OC)cc3)c[n+]3c2CCCCC3)cc1 | -5 | 30 | 46 | 83* | 84* | 20* | 72*
COc1ccc(C(=O)Nc2cc(C)on2)c(OC)c1 | -44 | -126 | -113 | -49 | -153 | . | .
COc1ccccc1CC(=O)Nc1nc(-c2ccc(F)c(F)c2)cs1 | 3 | -4 | -4 | 0 | -20 | . | .
COc1ccc(NS(=O)(=O)c2cccc(C(=O)N/N=C/c3cccs3)c2)cc1 | -16 | -24 | 2 | 5 | 11 | . | .
CCCc1ccc(-c2ccc(/C=C/C(=O)O)cc2)nc1 | 88* | 71* | 65* | 98* | 78* | 91* | 102*
COc1ccc(-c2coc3c(C(=O)NCc4ccc(OC)c(OC)c4)cccc23)c(C)c1 | 14 | 28 | 18 | 79* | 62 | 6 | 69*
Clc1ccc2nc(CNc3nc(N4CCOCC4)nc4c3ncn4-c3ccsc3)[nH]c2c1 | . | . | . | 70* | . | 19* | 45*
CCOc1ccc(-c2nc(CSCC(=O)N3CCN(c4cccc(OC)c4)CC3)c(C)o2)cc1 | 59* | 13 | 18 | 66* | 28 | 17* | 44*
Cc1cccc(N=C2NN=C(c3ccc4c(c3)OCCO4)CS2)c1 | -71 | -56 | -51 | -18 | -50 | . | .
Cc1cc2c(c(=O)o1)[C@@]1(C(=O)N(C)c3cc(Br)ccc31)C1=C(CCCC1=O)O2 | -7 | . | . | 0 | . | . | .
COc1cc2c3c(cccc3c1)C(=O)N(CCN1CCCC1)C2=O | -89 | -112 | -259 | 0 | 68 | . | .
CCN(CC)c1ccc(C(=O)NNC(=O)CCl)cc1 | -3 | -61 | -8 | 5 | 5 | . | .
Cc1cn([C@H]2C=C[C@@H](CO)O2)c(=O)[nH]c1=O | -15 | -8 | -6 | 61*! | -2 | -1 | -13
CC(=O)c1ccc(OCCCC(=O)Nc2ccc(Cl)c(S(=O)(=O)N3CCOCC3)c2)cc1 | 19 | 20 | -18 | 70* | 35 | 3 | 56*
Cc1ccc(-c2cn(-c3ccccc3)c3[n+]2CCCS3)cc1 | 29 | 28 | 4 | 55* | 69 | 11 | 39*!
CCCC1CCC2(CCCN2CCOC(=S)Nc2ccccc2OC)CC1 (centres undefined) | . | . | . | 51* | . | 2 | 8
C(=NN1CCCCCC1)c1ccc2ccccc2n1 | 84* | 88* | 90* | 95* | 91* | 89* | 104*
CN(Cc1ccccc1)C1=CC(=[N+]2CCCC2)CC(C)(C)C1 | 8 | 39 | 63* | 72* | 72 | 15* | 64*
O=C(O)c1ccc(N/N=C/c2ccc3nccnc3c2)cc1 | 68* | 37 | 62* | 67* | 41 | 17* | 59*
CCCCNC(=O)OCCCN1CCC2(CCC(c3ccccc3)CC2)C1=O (centres undefined) | 4 | . | . | 9 | . | . | .
COc1ccc2c(c1)N(C)/C(=C/c1cccc[n+]1C)S2 | -5 | 21 | 38 | 56* | 41 | -4 | 21
Cn1c(=O)c2[nH]c(CCCCCCCc3nc4ccccc4[nH]3)nc2n(C)c1=O | 15 | 1 | 16 | 55* | 4 | 1 | 27
SMILES | NCOA2 inhibitor | NCOA1 inh | NCOA3 inh | NR2F2 inh | LRH-1 inv ag | Gal4-VP16 ctr | NR2F2 inh conf
NC(=O)c1ccsc1NC(=O)COC(=O)Cc1cccc2ccccc12 | 29 | -23 | 20 | 53* | 25 | -6 | 39*
CCOc1ccc(CN2CCN(C(=O)c3cccc4ccccc34)CC2)cc1 | 15 | 11 | 13 | 59* | 16 | 3 | 35
CC(C)CCn1cnc2c(sc3nc4c(cc32)CSC(C)(C)C4)c1=O | 38 | 3 | -8 | 55* | 24 | -57 | 24
O=C(CCl)N(Cc1ccccc1)c1ccccc1 | 37 | -2 | 17 | 18 | 26 | . | .
COC(=O)Cc1cc(C)cc2c(=O)cc(-c3ccoc3)oc12 | -24 | 4 | 6 | 4 | 9 | . | .
CCOC(=O)c1ccc(NC(=O)C2CCCN(S(=O)(=O)c3ccc(F)cc3)C2)cc1 (centres undefined) | 24 | 14 | 23 | 64* | 17 | -2 | 17
COCCCn1cc(CN2CC=CS2(=O)=O)nn1 | -10 | . | . | -6 | . | . | .
COC(=O)C1=C(C)N(Cc2ccccc2C(F)(F)F)C(=NCc2cc(OC)c(OC)c(OC)c2)NC1c1ccccc1C(F)(F)F (centres undefined) | -5 | . | . | 4 | . | . | .
Cc1sc2ncnc(N3CCN(c4ncccn4)CC3)c2c1C | 6 | -3 | 11 | -4 | 1 | . | .
COc1ccccc1NC(=O)c1cccc(S(=O)(=O)N2CCN(c3ccccc3)CC2)c1 | 16 | 5 | -43 | 42* | 5 | -5 | 6
ON=C1c2cc(OCCN3CCCCC3)ccc2-c2ccc(OCCN3CCCCC3)cc21 | . | -13 | -16 | . | -18 | . | .
O=c1c2ccccc2cnn1-c1nc2ccccc2[nH]1 | 83* | 70* | 65* | 96* | 41 | 53* | 70*
Cc1c(CCC(=O)NCCCCCC(=O)O)c(=O)oc2c(C)c3oc4c(c3cc12)CCCC4 | 10 | -21 | 5 | -2 | 2 | . | .
CCCN1CCCCC(NC(=O)OC(C)(C)C)C1=O (centres undefined) | 16 | . | . | 4 | . | . | .
O=C(N[C@H](Cc1ccccc1)C(=O)NCCCc1ccccc1)[C@H]1O[C@@H](n2ccc(=O)[nH]c2=O)[C@H](O)[C@@H]1O | 12 | . | . | 3 | . | . | .
CCOc1ccc(-n2c(-c3ccc(Br)cc3)c[n+]3c2CCCCC3)cc1 | 16 | 11 | 42 | 25 | 54 | . | .

Source: PubChem BioAssay (The Scripps Research Institute Molecular Screening Center)
